# Compound activity as filed in PubChem BioAssay.
# MazEF act: activators of E. coli MazEF toxin-antitoxin RNase, primary screen, biochemical, fluorescence, uHTS; Endoribonuclease toxin MazF (Escherichia coli (strain K12)), P0AE70; FAM/BHQ RNA-DNA oligo cleavage fluorescence, 5 h; activation, % at 20 µM; 350,000 tested, 0.32% active; AID 504720, 2011; in the data active means activation above about 50%
# Target sequence (P0AE70 whole entry, looked up): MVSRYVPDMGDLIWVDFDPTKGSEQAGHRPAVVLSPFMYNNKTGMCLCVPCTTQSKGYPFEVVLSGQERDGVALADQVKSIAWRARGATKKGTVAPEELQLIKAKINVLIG
# Bead autofluor: compound fluorescence in toxin protease inhibitor counterscreen | compound autofluorescence counterscreen, microsphere flow cytometry; stronger effect = higher value | fluorescence intensity (no concentration beside the values) | 360,000 tested, 3.1% active | AID 624483; in the data active means fluorescence intensity above about 16000; inconclusive means no clear call, values can overlap the other calls
# BoNT F protease: BoNT/F light chain protease inhibitors, primary screen, biochemical, flow cytometry, MLPCN library. Multiplex microsphere protease cleavage assay. inhibition, % at 10 µM. 360,000 tested, 0.22% active. AID 588497, 2011; in the data active means inhibition above about 35%, passing the limit was not always enough; inconclusive means no clear call, values can overlap the other calls; further: plate controls were buffer without enzyme for full effect and enzyme alone for no effect
# SSB-PriA inh: inhibitors of Klebsiella pneumoniae PriA binding to SSB C-terminal tail, primary screen, biochemical, AlphaScreen; AlphaScreen SSBct-PriA binding, biotinylated peptide; inhibition, % at 33 µM; 430,000 tested, 0.6% active; in the data active means inhibition mostly above about 37%, no sharp cut-off; inactive means mostly below about 20%;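 further: plate controls were negative control peptide for no effect and reference peptide for full effect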
# Anthrax LF prot: Bacillus anthracis LF protease inhibitors, primary screen, biochemical, multiplex microsphere, MLPCN library; AID 588501, 2011; 360,000 tested, 0.12% active; inhibition, % at 10 µM; Lethal factor (Bacillus anthracis), P15917; multiplex microsphere protease cleavage assay; further: plate controls were buffer without enzyme for full effect and enzyme alone for no effect
# BoNT A protease: BoNT/A light chain protease inhibitors, primary screen, biochemical, flow cytometry, MLPCN library | inhibition, % at 10 µM | 360,000 tested, 0.17% active | Botulinum neurotoxin type A light chain protease (Clostridium botulinum A str. ATCC 3502) | AID 588499, 2011 | multiplex microsphere protease substrate cleavage; further: plate controls were buffer without enzyme for full effect and enzyme alone for no effect
# * = called active by the depositor; ? = inconclusive; · = no result given; + = active, no number; ! = a repeat was not active. Shown are actives, neighbours in structure and some others; about 3.3% of the full set was active somewhere. Unless noted, no stated cut-off is given here; in the data, active means inhibition above about 30%; inconclusive means no clear call, values can overlap the other calls; inactive means below that.
SMILES,MazEF act,Bead autofluor,BoNT F protease,SSB-PriA inh,Anthrax LF prot,BoNT A protease
Cc1ccc2[nH]cc(CCNC(=O)CN3C(=O)c4ccccc4C3=O)c2c1,1,2612,-1,-1,0,0
COc1cccc(CC(=O)NCCc2nc3c(c(C(F)(F)F)n2)CCCC3)c1,·,·,·,-10,·,·
O=C(COc1ccccc1Cl)Nc1nnc(S(=O)(=O)N2CCCCCC2)s1,2,4355,-1,100*,-8,1
CC(C)(Oc1ccc(Cl)cc1)C(=O)Nc1ccncc1,2,3005,-9,-9,-2,0
COC(=O)CCc1c(C)c(C#N)c2nc3ccccc3n2c1N1CCCC1,2,22382*,3,1,0,3
CC1(C)NC(=O)N(CCSc2ccc(Cl)cc2)C1=O,2,19822*,3,-6,-2,2
COc1ccccc1CN(Cc1cc2cc3c(cc2[nH]c1=O)OCCO3)Cc1nnnn1Cc1ccco1,5,23267*,-5,-3,-4,0
CCOc1ccc(/C(O)=C2\C(=O)C(=O)N(CCOCCO)C2c2ccccc2OC)cc1 (configuration not stated),0,23386*,-2,·,-1,?
NCC(O)COc1ccc2c(c1)OCO2 (configuration not stated),0,2674,8,46*!,-2,0
O=C(/C=C\c1ccc2c(c1)OCO2)OCc1cc(-c2cccs2)on1,·,·,·,-3,·,·
Cc1ccc2nc(SCc3cccc(C(F)(F)F)c3)nc(=O)n2c1,·,·,·,-17,·,·
CC(=O)c1c(C)cc(C)c(CSc2nnc(-c3ccco3)o2)c1C,6,19958*,2,-8,-4,2
O=C(CSc1nnc2scc(-c3ccccc3)n12)Nc1cccc(C(F)(F)F)c1,·,·,·,-3,·,·
COc1ccc(CC(=O)Nc2cnc(OC)nc2N2CCCC2)cc1,·,·,·,-7,·,·
CCCNC(=O)c1c(N)n(Cc2ccc3c(c2)OCO3)c2nc3ccccc3nc12,-3,23041*,4,0,-2,4
N#C/C(=C\c1ccccc1[N+](=O)[O-])C(=O)NC1CCCCC1,423*,3039,2,-4,-2,0
COc1ccc2oc(=O)c(-c3csc(Nc4cccc(O)c4)n3)cc2c1,133*,2048,3,-20,3,10
OCCN1CCN(Cc2cccc(Oc3ccc(Cl)cc3)c2)CC1,-5,20285*,1,-1,-1,1
Nc1nnnn1N=Cc1ccccn1,·,·,·,13,·,·
CCCC(=O)N1CCc2cc(OC)c(OC)cc2C1c1cc2cc3c(cc2[nH]c1=O)OCO3 (configuration not stated),11,10150,-3,-19,0,0
O=C(c1cc(Cl)cc(Cl)c1)N1CCC2CC1c1cc(N3CCCCC3)ccc12 (configuration not stated),-13,24126*,26,·,0,-9
CC1(C)CC(=O)C(C=NCC2CCNCC2)=C(O)C1,5,4183,1,-1,-11,0
CCOC(=O)N1CCN(S(=O)(=O)c2ccc(OC)c(OC)c2)CC1,6,25529*,-7,-10,-1,-3
O/C(=C\Sc1nnc(COc2ccc(Cl)cc2Cl)o1)c1ccc(F)cc1,·,·,·,8,·,·
C=CCOc1ccccc1/C=C/C(=O)O,6,22958*,1,-3,-3,-2
SMILES,MazEF act,Bead autofluor,BoNT F protease,SSB-PriA inh,Anthrax LF prot,BoNT A protease
O=C(C1CC=CCC1)N1CCN(CCn2ccnc2-c2ccccc2)CC1 (configuration not stated),·,·,·,4,·,·
C=CCOc1ccc(C=Nn2nnnc2N)cc1OC,·,·,·,-16,·,·
COc1ccc(C(=O)N(CN2CCCC2=O)c2nccs2)cc1OC,4,?,-4,-8,-17,-1
NC(P(=O)(O)O)P(=O)(O)O,·,·,·,-7,·,·
O=C(Nc1nc(-c2ccc(Br)s2)cs1)C(c1ccccc1)c1ccccc1,·,·,·,-8,·,·
O=S(=O)(N=C(Nc1cccnc1)c1ccccc1)c1ccc(F)cc1F,·,·,·,-1,·,·
Cn1c(CN2CCCCC2)nc2cc(NC(=O)c3ccccc3Cl)ccc21,-9,20760*,-4,-8,-2,-2
COc1ccc(N2CCN(C(=O)Cc3ncc(C(F)(F)F)cc3Cl)CC2)cc1,2,23985*,-2,6,-3,0
CC(CCCO)=NNc1ccc([N+](=O)[O-])cc1[N+](=O)[O-],·,·,·,-1,·,·
Cc1cccc(N(CC(=O)N2CCN(c3ccc(F)cc3)CC2)S(C)(=O)=O)c1C,11,4507,5,2,0,-1
Cc1nn(-c2ccccc2)c2sc(C(=O)NNC(=O)COc3ccccc3)cc12,-25,22047*,1,-4,-5,?
Cc1[nH]c2ccccc2c1C(c1ccc(C(F)(F)F)cc1)N1CCCCC1 (configuration not stated),·,·,·,20,·,·
COC(=O)c1ccc(S(=O)(=O)NCCSc2nnc3c4ccccc4n(C)c3n2)cc1,0,23909*,-2,-9,0,?
Cc1ccc(-c2noc(-c3c(C)cc(C)n(CC(=O)NCc4ccc5c(c4)OCO5)c3=O)n2)cc1,·,·,·,-7,·,·
Nn1c(-c2ccccn2)n[nH]c1=S,·,·,·,83*,·,·
O=C(NCCc1ccccc1)c1nc2c(nnn2Cc2ccccc2Cl)c(=O)[nH]1,-3,16657*,-4,0,-5,-2
Nc1nnnn1N=Cc1ccccc1O,·,·,·,-6,·,·
COc1ccccc1NC(=O)c1ccccc1NC(=O)c1cccs1,-1,3964,-18,1,-4,-1
CN(C)S(=O)(=O)NCCNC(=O)c1cc(OCC(F)(F)F)ccc1OCC(F)(F)F,-9,2622,0,-3,1,0
O=C(CCSc1ccc(Cl)cc1)Nc1ccc(F)cc1F,·,·,·,-15,·,·
COc1ccccc1NC(=O)/C(C#N)=C/C=C/c1ccco1,4,22514*,0,7,-3,1
COC(=O)c1cnn(C(=O)c2ccccc2Br)c1N,-3,22952*,-4,-3,-4,-1
Cc1nc(SC(C(=O)c2ccccc2)c2ccccc2)nc2ccccc12 (configuration not stated),-1,2118,4,-4,0,1
O=C(CCNS(=O)(=O)c1ccc(Br)cc1)NCc1ccc2c(c1)OCO2,-3,24584*,-3,-4,-1,-2
CC(C)c1nccn1CC1CCN(S(=O)(=O)c2ccc(Br)s2)CC1,·,·,·,-10,·,·
COC(=O)C(O)(c1ccc(NC(=S)NC(=O)c2ccccc2)cc1)C(F)(F)F (configuration not stated),-6,16903*,-3,-1,-1,-3
